This passage reports cytotoxicity call results from the antibiotic and cytotoxicity screens of Wong et al. (2023).

Out of some 39,000 compounds screened, about 3,300 (8.5%) were called active. The sample as a whole holds a higher share of actives than the screen did.

The subject of this experiment is HepG2. The experiment can be described thus: cytotoxicity call (relative viability < 0.9). Conditions: 10 µM.
`C[C@H](CO)N1C[C@H](C)[C@H](CN(C)C(=O)C2CCCCC2)OCCCC[C@H](C)Oc2ccc(NS(=O)(=O)c3cccs3)cc2C1=O`: the cytotoxicity call was “inactive”.

Consider `Cc1sc(Nc2ccccc2)nc1-c1ccc(Cl)cc1`, for which the cytotoxicity call was “active”.

As for `O=c1[nH]c(=O)c2cc(Br)ccc2[nH]1`, the cytotoxicity call is “active”.

Take `C[C@@H]1CN([C@@H](C)CO)C(=O)c2cc(NC(=O)Nc3ccc(C(F)(F)F)cc3)ccc2O[C@H]1CN(C)Cc1ccncc1`: the cytotoxicity call is “active”.

As for `CC1(C)OC2CC3C4CC(F)C5=CC(=O)C=CC5(C)C4C(O)CC3(C)C2(C(=O)CO)O1` (configuration not stated), the cytotoxicity call is “inactive”.

As for `C[C@H](CO)N1C[C@H](C)[C@@H](CN(C)C(=O)Nc2ccc(C(F)(F)F)cc2)Oc2c(NC(=O)Nc3ccc(C(F)(F)F)cc3)cccc2C1=O`, the cytotoxicity call is “active”.

As for `Cc1noc(C)c1S(=O)(=O)N(C)C[C@H]1Oc2ccc(NS(=O)(=O)c3ccc(F)cc3)cc2CC(=O)N([C@@H](C)CO)C[C@@H]1C`, the cytotoxicity call is “inactive”.

Turning to `C[C@H](CO)N1C[C@H](C)[C@@H](CN(C)S(=O)(=O)c2ccc(Cl)cc2)OCCCC[C@H](C)Oc2ccc(NC(=O)Nc3ccccc3)cc2C1=O`, the cytotoxicity call is “inactive”.

In the case of `COc1ccc(NC(=O)Nc2ccc3c(c2)C(=O)N([C@@H](C)CO)C[C@H](C)[C@@H](CN(C)C(=O)CCC(F)(F)F)OCCCC[C@@H](C)O3)cc1`, the cytotoxicity call is “inactive”.

Take `COc1cc(C=Cc2ccc(O)cc2)cc(OC)c1`: the cytotoxicity call was “active”.

On to `O=c1[nH][nH]c(=O)c(Cl)c1Cl`, for which the cytotoxicity call is “inactive”.

For `C[C@H]1CCCCO[C@@H](CN(C)C(=O)c2ccccc2)[C@@H](C)CN([C@@H](C)CO)C(=O)c2cc(NC(=O)Nc3ccc(C(F)(F)F)cc3)ccc2O1`, the cytotoxicity call was “inactive”.

On to `CC(=O)N[C@@H]1[C@@H](OCCOc2ccc(Cl)cc2C)O[C@H](CO)[C@H](O)[C@@H]1O`, for which the cytotoxicity call was “inactive”.

`O=C(O)c1cc(N=Nc2ccc(S(=O)(=O)Nc3ccccn3)cc2)ccc1O`: the cytotoxicity call is “inactive”.

Regarding `C[C@@H]1CCCCO[C@H](CN(C)S(=O)(=O)c2ccccc2)[C@H](C)CN([C@H](C)CO)C(=O)c2cc(NS(=O)(=O)c3ccc(Cl)cc3)ccc2O1`, the cytotoxicity call is “inactive”.

In the case of `CCCc1nc(C)c2c(=O)[nH]c(-c3cc(S(=O)(=O)N4CCN(CC)CC4)ccc3OCC)nn12.Cl`, the cytotoxicity call was “inactive”.

As to `O=C(C[C@@H]1CC[C@@H]2[C@H](COC[C@H](O)CN2C(=O)Nc2cccc(F)c2)O1)NCCCN1CCOCC1`, the cytotoxicity call is “inactive”.

As for `C[C@@H]1CN([C@@H](C)CO)C(=O)Cc2cc(NS(=O)(=O)c3ccc(F)cc3)ccc2O[C@H]1CN(C)CC1CC1`, the cytotoxicity call was “inactive”.

`Cl.Clc1ccc2c(c1)CCc1cccnc1C2=C1CCNCC1`: the cytotoxicity call was “active”.

As to `Cc1ccc(S(=O)(=O)Nc2ccc3c(c2)C(=O)N([C@@H](C)CO)C[C@@H](C)[C@@H](CN(C)S(=O)(=O)c2c(C)noc2C)O3)cc1`, the cytotoxicity call is “inactive”.

Turning to `COc1ccc(C(N)=O)cc1`, the cytotoxicity call is “inactive”.

In the case of `C[C@H](CO)N1C[C@H](C)[C@H](CN(C)Cc2ccc(C(=O)O)cc2)OCCCC[C@H](C)Oc2ccc(NC(=O)NC3CCCCC3)cc2C1=O`, the cytotoxicity call was “inactive”.

Consider `CC(C)NC(=O)N(C)C[C@H]1Oc2ccc(NC(=O)CCN3CCOCC3)cc2C(=O)N([C@H](C)CO)C[C@@H]1C`, for which the cytotoxicity call was “inactive”.

For the compound `COc1ccc(-n2c(N)cc(=O)[nH]c2=O)cc1`, the cytotoxicity call is “inactive”.

Consider `C[C@H](CO)N1C[C@H](C)[C@@H](CN(C)Cc2ccc3c(c2)OCO3)OCCCC[C@H](C)Oc2ccc(NC(=O)Nc3ccc4c(c3)OCO4)cc2C1=O`, for which the cytotoxicity call was “inactive”.

With `CC(C)NC(=O)Nc1ccc2c(c1)CC(=O)N([C@H](C)CO)C[C@H](C)[C@H](CN(C)Cc1ccc(Oc3ccccc3)cc1)O2`, the cytotoxicity call was “inactive”.

On to `C[C@@H]1CN([C@H](C)CO)C(=O)Cc2cc(NC(=O)Nc3ccc(C(F)(F)F)cc3)ccc2O[C@H]1CN(C)C(=O)Nc1ccc2c(c1)OCO2`, for which the cytotoxicity call was “inactive”.
